Reference: PubChem BioAssay (NCATS)
Inconclusive results are not listed. The source made the active and inactive calls. The call rests on the fitted dose curve; in most records, active means well fitted curve in the direction sought with a large enough effect; inconclusive means small, poorly fitted or top-dose-only effect, or another doubt; inactive means no such curve, though single readings can be large; an effect the other way counts as inactive or inconclusive.

How the values were obtained:
[1] = tested on: MCC-13; assay: qHTS assay to identify novel small-molecules to repurpose for Merkel cell carcinoma treatment (AID 1296009); settings: MCC and control cell lines, CellTiter-Glo viability, 72 h; series mostly up to 46 µM; further: nearly all actives have a fitted effect of over 60% in size
How it was run: (§1)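 Luminescence from CellTiter-Glo, read 10 min after addition at room temperature, reported viability following a 72 hr, 37 degree celsius treatment with NPC or MIPE compounds in titration; values normalized to plate controls.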

[2] = tested on: MCC-26; assay: as above; settings: MCC and control cell lines, CellTiter-Glo viability, 72 h; series mostly up to 46 µM
How it was run: as §1

[3] = tested on: MKL-1; assay: as above; settings: MCC and control cell lines, CellTiter-Glo viability, 72 h; series mostly up to 46 µM
How it was run: as §1

[4] = tested on: MKL-2; assay: as above; settings: MCC and control cell lines, CellTiter-Glo viability, 72 h; series mostly up to 46 µM
How it was run: as §1

[5] = tested on: NIH3T3; assay: as above; settings: MCC and control cell lines, CellTiter-Glo viability, 72 h; at 44.8 µM (top of the series) unless noted
How it was run: as §1

[6] = tested on: UISO; assay: as above; settings: MCC and control cell lines, CellTiter-Glo viability, 72 h; series mostly up to 46 µM
How it was run: as §1

[7] = tested on: WaGa; assay: as above; settings: MCC and control cell lines, CellTiter-Glo viability, 72 h; series mostly up to 46 µM
How it was run: as §1

[8] = tested on: C33A; assay: Primary qHTS to identify gynecologic anti-cancer compounds using libraries of approved drugs and bioactive compounds (AID 1345084); settings: Gynecologic cancer cell panel viability, ATPlite luminescence, 48 h; series mostly up to 57.5 µM; further: nearly all actives have a fitted effect of over 55% in size
How it was run: (§2)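 48 h compound exposure at 37 C, 5% CO2; five-point qHTS. ATPlite luminescence readout of cell ATP.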

[9] = tested on: CAOV3; assay: as above; settings: Gynecologic cancer cell panel viability, ATPlite luminescence, 48 h; series mostly up to 57.5 µM
How it was run: as §2

[10] = tested on: CASKI; assay: as above; settings: Gynecologic cancer cell panel viability, ATPlite luminescence, 48 h; series mostly up to 57.5 µM
How it was run: as §2

Measured: Potency

c1ccc2c(c1)CCCC2C1=NCCN1 (configuration not stated)
inactive: [1] | [2] | [3] | [4] | [5] | [6] | [7] | [8] | [9] | [10]

CN(C)C(=O)Oc1ccc[n+](C)c1
inactive: [1] | [2] | [3] | [4] | [5] | [6] | [7] | [8] | [9] | [10]

O=C(O)CP(=O)(O)O
inactive: [1] | [2] | [3] | [4] | [5] | [6] | [7] | [8] | [9] | [10]

NC(=Nc1ccccc1)Nc1ccccc1
inactive: [1] | [2] | [3] | [4] | [5] inactive [at 92 µM] | [6] | [7] | [8] | [9] | [10]

CCN(Cc1ccncc1)C(=O)C(CO)c1ccccc1 (configuration not stated)
inactive: [1] | [2] | [3] | [4] | [6] | [7] | [8] | [9] | [10]

COCCc1ccc(OCC(O)CNC(C)C)cc1 (configuration not stated)
inactive: [1] | [2] | [3] | [4] | [5] | [6] | [7] | [8] | [9] | [10]

CCN(CC)CC(=O)Nc1c(C)cccc1C
inactive: [1] | [2] | [3] | [4] | [5] | [6] | [7] | [8] | [9] | [10]

CC(=O)Oc1cc(C(C)C)c(OCCN(C)C)cc1C
inactive: [1] | [2] | [3] | [4] | [5] | [6] | [7] | [8] | [9] | [10]

CN(C)CCN(Cc1cccs1)c1ccccn1
inactive: [1] | [2] | [3] | [4] | [6] | [7] | [8] | [9] | [10]

O=C(O)CCCCCCCC(=O)O
inactive: [1] | [2] | [3] | [4] | [5] | [6] | [7] | [8] | [9] | [10]

Cc1ccc(/C(=C\CN2CCCC2)c2ccccn2)cc1
inactive: [1] | [2] | [3] | [4] | [6] | [7] | [8] | [9] | [10]

CN(C)[C@@H]1C(=O)C(C(N)=O)=C(O)[C@@]2(O)C(=O)C3=C(O)c4c(O)ccc(Cl)c4[C@@H](O)[C@H]3C[C@@H]12
inactive: [1] | [2] | [3] | [4] | [5] | [6] | [7] | [8] | [9] | [10]

CNC1(C)C2CCC(C2)C1(C)C (configuration not stated)
inactive: [1] | [2] | [3] | [4] | [5] | [6] | [7] | [8] | [9] | [10]

NC(=O)N1c2ccccc2C=Cc2ccccc21
inactive: [1] | [2] | [3] | [4] | [6] | [7] | [8] | [9] | [10]

CCn1nc(C(=O)O)c(=O)c2cc3c(cc21)OCO3
inactive: [1] | [2] | [3] | [4] | [6] | [7] | [8] | [9] | [10]

CCN1CCC[C@H]1CNC(=O)c1c(O)c(Cl)cc(Cl)c1OC
inactive: [1] | [2] | [3] | [4] | [6] | [7] | [8] | [9] | [10]

COc1ccc(CCN(C)CCCC(C#N)(c2cc(OC)c(OC)c(OC)c2)C(C)C)cc1OC (configuration not stated)
inactive: [1] | [2] | [3] | [4] | [6] | [7] | [8] | [9] | [10]

c1cnc(N2CCN(Cc3ccc4c(c3)OCO4)CC2)nc1
inactive: [1] | [2] | [3] | [4] | [6] | [7] | [8] | [9] | [10]

CCCOc1ccccc1-c1nc2n[nH]nc2c(=O)[nH]1
inactive: [1] | [2] | [3] | [4] | [6] | [7] | [8] | [9] | [10]

Cc1ccc(=O)n(-c2ccccc2)c1
inactive: [1] | [2] | [3] | [4] | [6] | [7] | [8] | [9] | [10]

NC(N)=NC(=O)Cc1c(Cl)cccc1Cl
inactive: [1] | [2] | [3] | [4] | [6] | [7] | [8] | [9] | [10]

CCn1ccnc1CC1COc2ccccc2O1 (configuration not stated)
inactive: [1] | [2] | [3] | [4] | [6] | [7] | [8] | [9] | [10]

C(=C\c1ccccc1)/CN1CCN(C(c2ccccc2)c2ccccc2)CC1
inactive: [1] | [2] | [3] | [4] | [6] | [7] | [8] | [9] | [10]
